# Experimental data from PubChem BioAssay (NCI).
# Compounds without any hit were thinned out: in the full panel of roughly 79,000, 15% have a hit. Unmarked numbers belong to inactive results. Activity calls are given as the source filed them. Cut-off read from the data, not from the text of the source: active = growth inhibition above about 70%; inactive = the rest.
# Experiments:
# [1] = NCI Yeast Anticancer Drug Screen. Data for the rad50 strain (AID 155);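 note: 0% = growth of vehicle-only cultures of the same strain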; details: S. cerevisiae rad50 strain growth inhibition, hits give high values
# In short: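 Cells are treated with compound, grown, and their growth is then scored against vehicle-only cultures of the same repair-deficient yeast strain.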
# [2] = NCI Yeast Anticancer Drug Screen. Data for the mec2-1 strain (AID 157); details: S. cerevisiae mec2-1 strain, hits give high values
# In short: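 Each compound was tested on mec2-1 yeast, a strain altered in DNA damage repair or cell cycle control. Growth inhibition is reported relative to vehicle.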
# [3] = NCI Yeast Anticancer Drug Screen. Data for the sgs1 mgt1 strain (AID 161);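 note: 0% = growth of cultures given vehicle only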; details: S. cerevisiae sgs1 mgt1 strain, hits give high values
# In short: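 Read-out: growth inhibition vs vehicle controls. Cells: mutant yeast strain deficient in DNA damage repair.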
# [4] = NCI Yeast Anticancer Drug Screen. Data for the cln2 rad14 strain (AID 165);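 note: 0% = growth equal to vehicle treated cultures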; details: S. cerevisiae cln2 rad14 strain, hits give high values
# In short: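 Test compounds were added to cln2 rad14 yeast cultures; inhibition of growth was then determined by comparison with vehicle treatment.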
# [5] = NCI Yeast Anticancer Drug Screen. Data for the bub3 strain (AID 167); details: S. cerevisiae bub3 mutant strain, hits give high values
# In short: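 Part of a panel of yeast mutants defective in DNA damage repair or cell cycle regulation. Each strain is grown with compound, and inhibition is calculated relative to solvent-treated cultures.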
# [6] = NCI Yeast Anticancer Drug Screen. Data for the mlh1 rad18 strain (AID 175); details: S. cerevisiae mlh1 rad18 strain growth inhibition, hits give high values
# In short: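 Inhibition values reflect reduced growth of mutant yeast versus vehicle-treated controls following compound exposure; the mutations affect DNA damage repair.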
# [7] = at 5.0 µM (retest, dose inferred, filed as 0.5)
# [8] = at 50.0 µM (retest, dose inferred, filed as 5.0)
SMILES,"growth inhibition [1, 7] [%]","growth inhibition [1, 8]",growth inhibition ([1]; at 50.0 µM),"growth inhibition [2, 7] [%]","growth inhibition [2, 8]",growth inhibition ([2]; at 50.0 µM),"growth inhibition [3, 7] [%]","growth inhibition [3, 8]",growth inhibition ([3]; at 50.0 µM),"growth inhibition [4, 7] [%]","growth inhibition [4, 8]",growth inhibition ([4]; at 50.0 µM),"growth inhibition [5, 7] [%]","growth inhibition [5, 8]",growth inhibition ([5]; at 50.0 µM),"growth inhibition [6, 7] [%]","growth inhibition [6, 8]",growth inhibition ([6]; at 50.0 µM)
CO/N=C/c1ccc([N+](=O)[O-])s1,-147,95% (active),65.7%,-44,80% (active),16.6%,-51,71% (active),33.8%,-63,48%,7.5%,-61,76% (active),29.7%,-108,94% (active),75.5% (active)
CCOC(=S)SSC(=S)NCCNC(=S)SSC(=S)OCC,9,40%,70.7% (active),4,72% (active),36.5%,13,86% (active),79.8% (active),-1,30%,73.1% (active),4,91% (active),2.55%,11,78% (active),76.4% (active)
CC(C)(C)[Si](C)(C)O/N=C\c1cccc(O[Si](C)(C)C(C)(C)C)c1,-3,97% (active),48%,-6,95% (active),12.3%,0,99% (active),78.5% (active),-13,97% (active),54.8%,3,94% (active),36%,-3,98% (active),76.8% (active)
CCCCN(C)N=Nc1c(C(N)=O)n[nH]c1C(C)C,14,84% (active),79.7% (active),-8,21%,24.4%,-4,52%,29.4%,-3,-5%,1.15%,-4,-10%,-24.2%,29,80% (active),57.6%
CS[C@H]1CC[C@H]2[C@@H]3CCc4cc(O)ccc4[C@H]3CC[C@]12C,0,73% (active),71.6% (active),2,66%,61.8%,0,71% (active),63.4%,7,85% (active),87.6% (active),12,81% (active),82.8% (active),-8,75% (active),85.8% (active)
CCCCCCCCCCCCNCC(=O)O,-2,80% (active),92.9% (active),1,60%,87.6% (active),3,23%,74.5% (active),1,53%,-6.3%,7,67%,92.2% (active),3,55%,92% (active)
O=C1c2cccc(O)c2C(=O)c2c(OC3OC(CO)C(O)C(O)C3O)cccc21 (configuration not stated),6,68%,76.8% (active),10,48%,24.5%,4,52%,78% (active),16,59%,34.4%,6,60%,74.8% (active),-7,62%,47.5%
Cc1cc(C)c([O-])c(-[n+]2c(-c3ccccc3)cc(-c3ccccc3)cc2-c2ccccc2)c1,14,14%,90.8% (active),1,1%,92.5% (active),22,22%,91% (active),-8,-8%,89.8% (active),-2,-2%,92.2% (active),3,3%,89.7% (active)
CSc1nc(N)c2cnn(C3OC(CO)C(O)C3O)c2n1 (configuration not stated),-9,8%,9.55%,-12,-11%,2.8%,-25,-6%,15.2%,7,28%,6.8%,3,80% (active),12%,-20,-12%,22%
